In PubChem BioAssay AID1159580 (chemical genetic matrix, 2015):
Hit rate of the full screen: of about 5,500 compounds, about 2,000 (36%) were called active. Inconclusive results (about 18%) are left out. No stated cut-off is given here; in the data, active means normalized growth mostly below about 0.91 (no sharp cut-off); inconclusive means no clear call, values can overlap the other calls; inactive means mostly above about 0.92. Some of the results follow.

Assay: chemical genetic growth profiling, strain panel (AID 1159580);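 further: tested at 20 µM; growth read once vehicle control cultures reached saturation at 30 °C; 1 = growth at the plate median or of vehicle wells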
Conditions: S. cerevisiae deletion strains, growth OD

Measured: normalized growth

Cc1ccc(-c2nc3ccc(C)cn3c2CC(=O)N(C)C)cc1
inactive: locus YAL021C, strain ccr4, stronger effect = lower value 1.06 | locus YAL026C, strain drs2, stronger effect = lower value 1.01 | locus YAL030W, strain snc1, stronger effect = lower value 1.02 | locus YBL061C, strain skt5, stronger effect = lower value 0.998 | locus YBR009C, strain hhf1, stronger effect = lower value 1.02 | locus YBR023C, strain chs3, stronger effect = lower value 0.989 | locus YBR171W, strain sec66, stronger effect = lower value 1.04 | locus YBR231C, strain swc5, stronger effect = lower value 0.966 | locus YBR279W, strain paf1, stronger effect = lower value 0.993 | locus YCL011C, strain gbp2, stronger effect = lower value 1.01 | locus YCL016C, strain dcc1, stronger effect = lower value 0.987 | locus YCL061C, strain MRC1, stronger effect = lower value 1.02 | locus YCL069W, strain vba3, stronger effect = lower value 1.02 | locus YCR088W, strain abp1, stronger effect = lower value 1.03 | locus YDL005C, strain med2, stronger effect = lower value 1.01 | locus YDL040C, strain nat1, stronger effect = lower value 1 | locus YDR001C, strain nth1, stronger effect = lower value 1.02 | locus YDR069C, strain doa4, stronger effect = lower value 1.01 | locus YDR137W, strain rgp1, stronger effect = lower value 1.05 | locus YDR159W, strain sac3, stronger effect = lower value 0.96 | locus YDR195W, strain ref2 1 | locus YDR297W, strain sur2, stronger effect = lower value 1 | locus YDR334W, strain swr1, stronger effect = lower value 1.02 | locus YDR335W, strain msn5, stronger effect = lower value 0.991 | locus YDR392W, strain spt3, stronger effect = lower value 0.939 | locus YEL003W, strain gim4, stronger effect = lower value 1.01 | locus YEL037C, strain rad23, stronger effect = lower value 1.01 | locus YEL061C, strain CIN8 (second series), stronger effect = lower value 1.01 | locus YER015W, strain faa2, stronger effect = lower value 1.02 | locus YER016W, strain bim1, stronger effect = lower value 1.01 | locus YER111C, strain swi4, stronger effect = lower value 1.03 | locus YER155C, strain BEM2 (second series), stronger effect = lower value 0.998 | locus YFR010W, strain ubp6, stronger effect = lower value 1.02 | locus YGL167C, strain pmr1, stronger effect = lower value 0.996 | locus YGL173C, strain kem1, stronger effect = lower value 1.01 | locus YGL227W, strain vid30, stronger effect = lower value 1.01 | locus YGL240W, strain doc1, stronger effect = lower value 1.09 | locus YGL253W, strain hxk2, stronger effect = lower value 0.999 | locus YHR013C, strain ard1, stronger effect = lower value 1.06 | locus YHR027C, strain rpn1, stronger effect = lower value 0.981 | locus YHR142W, strain chs7, stronger effect = lower value 1.03 | locus YJL092W, strain hpr5, stronger effect = lower value 1.02 | locus YJL095W, strain BCK1 (second series), stronger effect = lower value 1.01 | locus YJL115W, strain asf1, stronger effect = lower value 1.02 | locus YJL129C, strain trk1, stronger effect = lower value 1 | locus YJL154C, strain vps35, stronger effect = lower value 1.02 | locus YJL164C, strain tpk1, stronger effect = lower value 1.01 | locus YJL166W, strain qcr8, stronger effect = lower value 1.03 | locus YJL187C, strain SWE1, stronger effect = lower value 1.01 | locus YKL160W, strain elf1, stronger effect = lower value 0.997 | locus YKR026C, strain gcn3, stronger effect = lower value 1.02 | locus YKR091W, strain srl3, stronger effect = lower value 1.03 | locus YLL001W, strain dnm1, stronger effect = lower value 0.988 | locus YLL026W, stronger effect = lower value 0.999 | locus YLL041C, strain sdh2, stronger effect = lower value 1.01 | locus YLR027C, strain aat2, stronger effect = lower value 1.02 | locus YLR221C, strain rsa3, stronger effect = lower value 0.974 | locus YLR258W, strain gsy2, stronger effect = lower value 1.03 | locus YLR262C, strain YPT6 (second series), stronger effect = lower value 1.01 | locus YLR320W, strain mms22, stronger effect = lower value 0.991 | locus YLR342W, strain FKS1, stronger effect = lower value 0.987 | locus YLR357W, strain rsc2, stronger effect = lower value 1.01 | locus YLR370C, strain arc18, stronger effect = lower value 0.978 | locus YLR384C, strain iki3, stronger effect = lower value 0.975 | locus YML120C, strain ndi1, stronger effect = lower value 0.984 | locus YMR058W, strain fet3, stronger effect = lower value 1.02 | locus YMR125W, strain sto1, stronger effect = lower value 1.03 | locus YMR129W, stronger effect = lower value 0.978 | locus YMR205C, strain PFK2, stronger effect = lower value 1 | locus YMR231W, strain pep5, stronger effect = lower value 1.02 | locus YNL071W, strain lat1, stronger effect = lower value 1.03 | locus YNL209W, strain ssb2, stronger effect = lower value 0.995 | locus YNL248C, strain rpa49, stronger effect = lower value 1.02 | locus YNL322C, strain KRE1 (second series), stronger effect = lower value 1.03 | locus YNR049C, strain mso1, stronger effect = lower value 0.986 | locus YOR001W, strain rrp6, stronger effect = lower value 0.951 | locus YOR070C, strain gyp1, stronger effect = lower value 0.988 | locus YOR080W, strain dia2, stronger effect = lower value 0.998 | locus YOR083W, strain WHI5, stronger effect = lower value 0.969 | locus YOR106W, strain vam3, stronger effect = lower value 1.08 | locus YOR265W, strain rbl2, stronger effect = lower value 0.969 | locus YOR270C, strain vph1, stronger effect = lower value 1.07 | locus YOR290C, strain snf2, stronger effect = lower value 1.03 | locus YPL051W, strain arl3, stronger effect = lower value 1.02 | locus YPL078C, strain atp4, stronger effect = lower value 1.03 | locus YPL106C, strain sse1, stronger effect = lower value 1.12 | locus YPL240C, strain hsp82, stronger effect = lower value 0.982
